# Measurements: PubChem BioAssay (Tox21)
# “And” between values parts separate entries of the source, which are not always exact repeats. Equal entries are not always repeated. Results filed as inconclusive are left out. Where a call stands in place of a potency, no number is given. The source made the active and inactive calls. Unless noted, the call rests on the fitted dose curve; in most records, active means well fitted curve in the direction sought with a large enough effect in the repeat runs; inconclusive means weak or mixed curves; inactive means no such curve, though single readings can be large; an effect the other way counts as inactive or inconclusive.
# How the values were obtained:
# [1] = molecular target: Acetylcholinesterase (Homo sapiens) (UniProt P22303); experiment: Acetylcholinesterase (AChE) small molecule antagonists: enzyme-based qHTS assay (AID 1347397; calls by dose curve; further: nearly all actives have a fitted effect of over 55% in size); settings: Potency: AChE enzyme activity inhibition; outcome: AChE enzyme activity inhibition
# Acetylcholinesterase (Homo sapiens), sequence (P22303 whole entry, looked up): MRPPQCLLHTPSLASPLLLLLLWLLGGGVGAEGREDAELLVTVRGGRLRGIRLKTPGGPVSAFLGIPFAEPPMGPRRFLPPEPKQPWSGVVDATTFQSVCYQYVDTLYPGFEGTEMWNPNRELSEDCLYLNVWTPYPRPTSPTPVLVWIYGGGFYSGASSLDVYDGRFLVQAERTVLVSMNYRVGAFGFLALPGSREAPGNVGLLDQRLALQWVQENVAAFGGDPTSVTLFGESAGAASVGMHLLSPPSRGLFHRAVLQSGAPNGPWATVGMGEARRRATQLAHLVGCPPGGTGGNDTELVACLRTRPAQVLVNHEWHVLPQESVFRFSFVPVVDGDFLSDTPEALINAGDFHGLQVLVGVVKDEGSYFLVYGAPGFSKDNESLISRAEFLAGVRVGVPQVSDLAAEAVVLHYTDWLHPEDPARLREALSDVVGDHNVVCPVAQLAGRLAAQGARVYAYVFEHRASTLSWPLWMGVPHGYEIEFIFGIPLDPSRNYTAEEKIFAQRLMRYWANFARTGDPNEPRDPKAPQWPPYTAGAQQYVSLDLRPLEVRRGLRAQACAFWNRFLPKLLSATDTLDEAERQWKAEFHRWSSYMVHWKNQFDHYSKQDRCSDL
# Summary of the method: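 Human recombinant acetylcholinesterase; substrate acetylthiocholine; thiocholine quantified with DTNB (colorimetric). Compound preincubation 30 min RT; reaction 10 min RT.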
# [2] = molecular target: Acetylcholinesterase (Homo sapiens) (UniProt P22303); experiment: Acetylcholinesterase (AChE) small molecule antagonists: fluorescence cell-based qHTS assay (AID 1347398; calls by dose curve; further: nearly all actives have a fitted effect of over 50% in size); settings: Potency: AChE activity; outcome: AChE activity
# Summary of the method: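 Thiocholine generated from acetylthiocholine by SH-SY5Y cell AChE is detected with Thiolite Green (Ex/Em 490/520 nm) after 40 min at room temperature, following 30 min compound pretreatment at 37 C.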
# [3] = molecular target: Acetylcholinesterase (Homo sapiens) (UniProt P22303); experiment: Acetylcholinesterase (AChE) small molecule antagonists: enzyme-based qHTS assay with human liver microsomes (AID 1347399; calls by dose curve; further: nearly all actives have a fitted effect of over 60% in size); settings: Potency: qHTS inhibition; outcome: qHTS inhibition
# Summary of the method: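 Recombinant human AChE (50 mU/mL in the enzyme mix) and human liver microsomes (0.25 mg/mL final) were preincubated with compound and NADPH (0.25 mg/mL final) for 30 min at 37 C. Acetylthiocholine/DTNB was then added; thiocholine was read colorimetrically after 10 min at room temperature.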
# [4] = qHTS assay for small molecule agonists of the p53 signaling pathway (AID 651631; calls by dose curve; further: nearly all actives have a fitted effect of over 15% in size)
# Summary of the method: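 Testing took place in human colorectal HCT-116 cells with stable p53RE-driven beta-lactamase. After 16 h of compound exposure at 37 °C, a FRET substrate was added and fluorescence recorded 2 h later.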
# [5] = qHTS assay for small molecule agonists of the p53 signaling pathway - cell viability (AID 651633; calls by dose curve; further: series mostly up to about 83 µM; nearly all actives have a fitted effect of over 30% in size)
# Summary of the method: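 p53RE-bla cells, seeded at 4,000 per well and rested 5 h at 37 C/5% CO2, received compounds in DMSO for 16 h at 37 C. CellTiter-Glo was then added, and luminescence was read after 30 min at room temperature to gauge cytotoxicity.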
# [6] = qHTS assay for small molecule disruptors of the mitochondrial membrane potential - cell viability (AID 720634; calls by dose curve;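 further: human HepG2 liver cancer cells; series mostly up to about 83 µM; nearly all actives have a fitted effect of over 20% in size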)
# Summary of the method: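 Human hepatoma HepG2 cells were treated for 1 hr with test chemicals, then given m-MPI dye and CellTiter-Glo. Cell viability reflects luminescence proportional to cellular ATP.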
# [7] = qHTS assay for small molecule disruptors of the mitochondrial membrane potential (AID 720635); further: potency means the concentration at half of the fitted maximal effect
# Summary of the method: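 HepG2 cells (2,000/well) attached overnight at 37C, then took compound for 1 hr at 37C, 5% CO2. Mito-MPS dye was added for 30 min; fluorescence was read at 490/535 nm (monomers) and 540/590 nm (aggregates).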
# [8] = qHTS assay to test for compound auto fluorescence at 590 nm (red) in HepG2 cells (AID 720674)
# Summary of the method: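 Intrinsic compound fluorescence in the red window (Ex/Em 540/590 nm) is measured in attached HepG2 cells exposed for 1 hr, DMSO vehicle as baseline, benchmarked to Rose Bengal sodium.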
# [9] = qHTS assay to test for compound auto fluorescence at 535 nm (green) in HepG2 cells (AID 720675)
# [10] = qHTS assay to test for compound auto fluorescence at 460 nm (blue) in HEK293 cells (AID 720678)
# Summary of the method: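 Blue read-out at excitation 405 nm and emission 460 nm follows overnight compound exposure of HEK293 cells at 37C in 5% CO2. Activity is given as auto fluorescence equivalency to triamterene.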
# [11] = qHTS assay to test for compound auto fluorescence at 590 nm (red) in HEK293 cells (AID 720679)
# Summary of the method: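 Red channel, Ex/Em 540/590nm; signal expressed as equivalency to Rose Bengal sodium. HEK293, 2,000 cells/well, 10% dialyzed FBS; 23 nL compound pinned after 4-5 hr attachment; overnight 37C/5% CO2 before reading.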
# [12] = qHTS assay to test for compound auto fluorescence at 535 nm (green) in HEK293 cells (AID 720680)
# [13] = qHTS assay to test for compound auto fluorescence at 460 nm (blue) in HEK293 cell free culture (AID 720681)
# Summary of the method: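 Test compounds were pinned into cell-free culture medium (DMEM with 10% FBS) and fluorescence was read directly at Ex/Em 405/460 nm. Signals were expressed as fluorescence equivalents of triamterene, with DMSO vehicle as control.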
# [14] = qHTS assay to test for compound auto fluorescence at 535 nm (green) in HEK293 cell free culture (AID 720682)
# Summary of the method: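 DMEM + 10% FBS, cell-free; cpd or DMSO pinned in; Ex485/Em535 read; output as fluorescein-equivalent signal.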
# [15] = qHTS assay to test for compound auto fluorescence at 590 nm (red) in HEK293 cell free culture (AID 720683)
# Summary of the method: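 Tox21 10K library compounds were pinned into cell-free DMEM with 10% FBS and fluorescence was read at excitation 540 nm. Activity is expressed as Rose Bengal sodium equivalency.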
# [16] = qHTS assay to test for compound auto fluorescence at 590 nm (red) in HepG2 cell free culture (AID 720684)
# Summary of the method: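 Measured in medium alone (MEM containing 10% FBS) following pintool addition of compound; emission at 590 nm with 540 nm excitation, referenced to Rose Bengal sodium.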
# [17] = qHTS assay to test for compound auto fluorescence at 460 nm (blue) in HepG2 cell free culture (AID 720685)
# Summary of the method: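 Compound (23 nL) or DMSO pinned into cell-free MEM with 10% FBS; blue fluorescence read at 405/460 nm excitation/emission, expressed as auto-fluorescence equivalency to triamterene.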
# [18] = qHTS assay to test for compound auto fluorescence at 535 nm (green) in HepG2 cell free culture (AID 720686)
# [19] = qHTS assay to test for compound auto fluorescence at 460 nm (blue) in HepG2 cells (AID 720687)
# Summary of the method: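 Cells (2,000/well in MEM with 10% FBS) attached overnight at 37 C, then were exposed to compound or DMSO for 1 hr at 37 C, 5% CO2. Fluorescence read at Ex/Em 405/460 nm, expressed as triamterene-equivalent signal.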
# [20] = molecular target: Glucocorticoid receptor (Homo sapiens) (UniProt P04150); experiment: qHTS assay to identify small molecule antagonists of the glucocorticoid receptor (GR) signaling pathway (AID 720692; active means well fitted inhibition curve with a large enough effect in the signal ratio in the repeat runs, not every such curve was filed as active; the % refers to the signal ratio)
# Glucocorticoid receptor (Homo sapiens), sequence (P04150 whole entry, looked up): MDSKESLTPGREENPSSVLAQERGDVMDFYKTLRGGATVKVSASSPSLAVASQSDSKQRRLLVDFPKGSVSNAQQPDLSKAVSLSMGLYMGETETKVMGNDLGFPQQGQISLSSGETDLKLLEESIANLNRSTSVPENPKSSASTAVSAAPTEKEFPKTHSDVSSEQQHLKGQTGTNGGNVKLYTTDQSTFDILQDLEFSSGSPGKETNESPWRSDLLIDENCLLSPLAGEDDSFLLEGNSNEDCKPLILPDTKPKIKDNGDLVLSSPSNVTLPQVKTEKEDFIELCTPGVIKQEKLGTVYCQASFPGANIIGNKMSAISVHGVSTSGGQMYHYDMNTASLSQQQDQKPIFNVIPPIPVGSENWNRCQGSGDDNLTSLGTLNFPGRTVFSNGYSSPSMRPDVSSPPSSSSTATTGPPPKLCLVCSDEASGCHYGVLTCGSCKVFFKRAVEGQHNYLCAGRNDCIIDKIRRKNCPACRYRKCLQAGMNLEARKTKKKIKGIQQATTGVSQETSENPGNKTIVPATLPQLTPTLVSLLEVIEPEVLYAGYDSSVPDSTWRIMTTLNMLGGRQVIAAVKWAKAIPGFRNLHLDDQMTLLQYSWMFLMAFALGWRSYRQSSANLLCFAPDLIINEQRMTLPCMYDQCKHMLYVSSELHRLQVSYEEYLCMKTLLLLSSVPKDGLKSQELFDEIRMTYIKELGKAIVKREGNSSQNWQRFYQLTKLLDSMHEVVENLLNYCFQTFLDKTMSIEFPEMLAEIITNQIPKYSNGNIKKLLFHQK
# Summary of the method: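 Fluorescence from cleaved LiveBLAzer B/G FRET substrate reports GRE-driven beta-lactamase in HeLa cells; compounds are tested against 5 nM dexamethasone (final) over 18 h at 37 C, substrate incubation 2 h at room temperature.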
# [21] = qHTS assay to identify small molecule antagonists of the glucocorticoid receptor (GR) signaling pathway - cell viability counter screen (AID 720693); further: nearly all actives have a fitted effect of over 55% in size
# [22] = qHTS assay for identifying genotoxic compounds that show differential cytotoxicity against isogenic chicken DT40 cell lines with known DNA damage response pathways - wild type cell line (AID 743012); further: potency means the concentration at half of the fitted maximal effect; nearly all actives have a fitted effect of over 60% in size
# Summary of the method: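 Quantitative HTS on parental DT40 cells: 40 h compound treatment at 37 C/5% CO2, with viability then determined by CellTiter-Glo luminescence. Values serve as the DNA repair-proficient reference for differential cytotoxicity.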
# [23] = qHTS assay for identifying genotoxic compounds that show differential cytotoxicity against isogenic chicken DT40 cell lines with known DNA damage response pathways - Rad54/Ku70 mutant cell line (AID 743015); further: potency means the concentration at half of the fitted maximal effect; nearly all actives have a fitted effect of over 60% in size
# [24] = qHTS assay to identify small molecule antagonists of the androgen receptor (AR) signaling pathway - cell viability counter screen (AID 743033; further: nearly all actives have a fitted effect of over 45% in size)
# [25] = qHTS assay to identify small molecule antagonists of the androgen receptor (AR) signaling pathway using the MDA cell line - cell viability counter screen (AID 743041; further: nearly all actives have a fitted effect of over 45% in size)
# Summary of the method: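 Viability counter screen run alongside the AR antagonist reporter: cells seeded 5 h before compound, R1881 added, 16 h incubation at 37C without CO2, fluorescent CellTiter-Fluor signal quantified.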
# [26] = qHTS assay to identify small molecule antagonists of the thyroid receptor (TR) signaling pathway - cell viability counter screen (AID 743064); further: potency means the concentration at half of the fitted maximal effect; nearly all actives have a fitted effect of over 50% in size
# Summary of the method: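 Viability of T3-stimulated (1 nM final) GH3.TRE-Luc cells is measured by CellTiter-Fluor fluorescence after 23.5 h compound exposure at 37 °C plus 30 min reagent incubation.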
# [27] = qHTS assay to identify small molecule antagonists of the thyroid receptor (TR) signaling pathway (AID 743065); further: potency means the concentration at half of the fitted maximal effect; nearly all actives have a fitted effect of over 55% in size
# Summary of the method: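 GH3.TRE-Luc rat pituitary cells carrying two TR response elements driving luciferase were plated for 4 h, given compound plus 1 nM T3 (final), and incubated 23.5 h at 37 C. ONE-Glo luminescence measured reporter inhibition; CellTiter-Fluor fluorescence tracked cytotoxicity.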
# [28] = tested on: thyroid hormone receptor (rat, GH3 cells); experiment: qHTS assay to identify small molecule agonists of the thyroid receptor (TR) signaling pathway (AID 743066; calls by dose curve)
# [29] = qHTS assay to identify small molecule antagonists of the estrogen receptor alpha (ER-alpha) signaling pathway - cell viability counter screen (AID 743074; calls by dose curve;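 further: HEK293 cells carrying ER-alpha-UAS-bla reporter stimulated with 17beta-estradiol; nearly all actives have a fitted effect of over 45% in size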)
# [30] = molecular target: Estrogen receptor (Homo sapiens) (UniProt P03372); experiment: qHTS assay to identify small molecule agonists of the estrogen receptor alpha (ER-alpha) signaling pathway (AID 743075; calls by dose curve;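 further: HEK293 GripTite cells with ER-alpha and UAS-driven beta-lactamase reporter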)
# Estrogen receptor (Homo sapiens), sequence (P03372 whole entry, looked up): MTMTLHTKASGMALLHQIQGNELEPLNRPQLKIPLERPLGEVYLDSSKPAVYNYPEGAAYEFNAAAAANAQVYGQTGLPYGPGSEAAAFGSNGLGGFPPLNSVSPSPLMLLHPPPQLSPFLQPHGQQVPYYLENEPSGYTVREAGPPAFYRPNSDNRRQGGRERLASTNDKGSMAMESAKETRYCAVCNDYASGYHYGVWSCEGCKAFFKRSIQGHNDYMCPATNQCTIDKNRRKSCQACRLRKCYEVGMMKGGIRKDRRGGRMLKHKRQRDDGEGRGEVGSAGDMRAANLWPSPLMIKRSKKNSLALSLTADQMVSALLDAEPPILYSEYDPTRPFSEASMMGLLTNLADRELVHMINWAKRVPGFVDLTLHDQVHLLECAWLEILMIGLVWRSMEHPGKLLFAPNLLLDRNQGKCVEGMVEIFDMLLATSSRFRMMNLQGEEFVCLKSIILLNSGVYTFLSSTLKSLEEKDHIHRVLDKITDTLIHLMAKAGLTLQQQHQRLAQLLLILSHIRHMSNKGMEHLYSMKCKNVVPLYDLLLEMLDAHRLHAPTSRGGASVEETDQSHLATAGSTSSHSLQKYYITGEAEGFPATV
# [31] = molecular target: Estrogen receptor (Homo sapiens) (UniProt P03372); experiment: qHTS assay to identify small molecule agonists of the estrogen receptor alpha (ER-alpha) signaling pathway using the BG1 cell line (AID 743079); further: nearly all actives have a fitted effect of over 20% in size
# [32] = qHTS assay to identify small molecule antagonists of the estrogen receptor alpha (ER-alpha) signaling pathway using the BG1 cell line (AID 743080; calls by dose curve;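 further: BG1 cells stimulated with 17beta-estradiol alongside compound; series mostly up to about 70 µM; nearly all actives have a fitted effect of over 25% in size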)
# Summary of the method: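 Luminescence from a 4×ERE-luciferase reporter in BG1-Luc-4E2 cells served as read-out. Cells, pre-cultured 5 days in stripped-serum phenol-red-free medium, were exposed to compound with 17beta-estradiol co-stimulation for 21.5 h at 37 C.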
# [33] = qHTS assay to identify small molecule antagonists of the estrogen receptor alpha (ER-alpha) signaling pathway using the BG1 cell line - cell viability counter screen (AID 743081);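 further: compound given together with 17beta-estradiol as the ER stimulus; series mostly up to about 70 µM; nearly all actives have a fitted effect of over 45% in size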
# Aromatase (Homo sapiens) = Aromatase (Homo sapiens) (UniProt P11511); experiment: qHTS assay to identify aromatase inhibitors (AID 743083); further: series mostly up to about 70 µM; nearly all actives have a fitted effect of over 55% in size
# Aromatase (Homo sapiens), sequence (P11511 whole entry, looked up): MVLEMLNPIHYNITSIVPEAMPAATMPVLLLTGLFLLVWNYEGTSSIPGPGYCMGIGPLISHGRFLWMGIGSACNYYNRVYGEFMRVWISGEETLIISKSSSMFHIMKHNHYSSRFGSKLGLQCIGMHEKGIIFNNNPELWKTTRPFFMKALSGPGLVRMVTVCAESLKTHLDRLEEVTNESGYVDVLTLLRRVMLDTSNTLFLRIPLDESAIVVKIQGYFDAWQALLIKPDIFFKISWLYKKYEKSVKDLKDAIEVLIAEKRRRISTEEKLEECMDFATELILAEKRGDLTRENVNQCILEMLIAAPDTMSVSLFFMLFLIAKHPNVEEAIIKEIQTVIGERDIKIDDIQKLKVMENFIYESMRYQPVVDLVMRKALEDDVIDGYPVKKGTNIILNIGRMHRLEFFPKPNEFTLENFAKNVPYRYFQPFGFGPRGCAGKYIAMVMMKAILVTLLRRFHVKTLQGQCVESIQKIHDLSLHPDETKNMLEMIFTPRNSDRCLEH
# [34] = qHTS assay to identify aromatase inhibitors - cell viability counter screen (AID 743084)
# [35] = molecular target: Aryl hydrocarbon receptor (Homo sapiens) (UniProt P35869); experiment: qHTS assay to identify small molecule that activate the aryl hydrocarbon receptor (AhR) signaling pathway (AID 743085);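 further: HG2L7.5c1 human HepG2 liver cells with stably integrated DRE-driven firefly reporter; series mostly up to about 70 µM; nearly all actives have a fitted effect of over 15% in size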
# Aryl hydrocarbon receptor (Homo sapiens), sequence (P35869 whole entry, looked up): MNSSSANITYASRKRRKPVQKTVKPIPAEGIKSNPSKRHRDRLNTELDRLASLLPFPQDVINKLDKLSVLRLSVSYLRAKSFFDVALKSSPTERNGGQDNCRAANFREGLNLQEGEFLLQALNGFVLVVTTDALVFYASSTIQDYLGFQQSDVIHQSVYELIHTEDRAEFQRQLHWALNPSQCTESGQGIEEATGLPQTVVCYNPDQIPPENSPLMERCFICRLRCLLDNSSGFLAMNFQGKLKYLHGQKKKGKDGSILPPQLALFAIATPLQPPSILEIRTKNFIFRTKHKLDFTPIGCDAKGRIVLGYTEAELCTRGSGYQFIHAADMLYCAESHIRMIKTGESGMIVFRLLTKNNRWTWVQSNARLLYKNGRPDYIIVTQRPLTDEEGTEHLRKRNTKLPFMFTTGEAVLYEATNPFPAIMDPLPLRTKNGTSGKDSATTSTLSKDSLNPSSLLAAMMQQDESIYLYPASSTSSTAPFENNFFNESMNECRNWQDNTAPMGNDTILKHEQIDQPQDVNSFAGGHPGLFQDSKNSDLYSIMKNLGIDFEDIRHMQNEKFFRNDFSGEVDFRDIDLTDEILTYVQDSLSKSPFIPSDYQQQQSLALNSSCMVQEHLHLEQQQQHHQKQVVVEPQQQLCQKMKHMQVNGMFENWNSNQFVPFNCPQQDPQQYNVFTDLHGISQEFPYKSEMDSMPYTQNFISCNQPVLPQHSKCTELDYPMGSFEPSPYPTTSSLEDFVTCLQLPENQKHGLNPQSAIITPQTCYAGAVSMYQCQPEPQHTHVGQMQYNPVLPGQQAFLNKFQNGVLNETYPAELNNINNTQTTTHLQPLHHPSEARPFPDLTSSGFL
# Summary of the method: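 A multiplexed format paired cell viability (CellTiter-Fluor fluorescence) with AhR-dependent luciferase output (ONE-Glo luminescence) in the same wells of HepG2 DRE-luc cells after 24 h compound exposure at 37C.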
smiles,measurement,setting,value
O=[N+]([O-])c1cc(C2CCCCC2)c(O)c([N+](=O)[O-])c1,Potency,[1],inactive
same,Potency,[2],inactive
same,Potency,[3],inactive
CC(C)[C@@]1(NC(=O)[C@@H]2C[C@@H]3c4cccc5[nH]cc(c45)C[C@H]3N(C)C2)O[C@@]2(O)[C@@H]3CCCN3C(=O)[C@H](Cc3ccccc3)N2C1=O,Potency,[4],inactive
same,Potency,[5],inactive
same,Potency,[6],inactive
same,Potency,[7],0.841 µM (active)
same,outcome,[8],inactive
same,Potency,[9],inactive
same,Potency,[10],inactive
same,outcome,[11],inactive
same,Potency,[12],inactive
same,Potency,[13],inactive
same,Potency,[14],inactive
same,outcome,[15],inactive
same,outcome,[16],inactive
same,Potency,[17],inactive
same,Potency,[18],inactive
same,Potency,[19],inactive
same,Potency,[20],inactive
same,Potency,[21],inactive
same,Potency,[22],29.8 µM (active)
same,Potency,[23],23.7 µM (active) and 26.6 µM (active)
same,Potency,[24],inactive
same,Potency,[25],inactive
same,Potency,[26],23.7 µM (active) and 21.1 µM (active)
same,Potency,[27],23.7 µM (active) and 26.6 µM (active)
same,Potency,[28],inactive
same,Potency,[29],inactive
same,Potency,[30],inactive
same,Potency,[31],inactive
same,Potency,[32],inactive
same,Potency,[33],inactive
same,Potency,Aromatase (Homo sapiens),inactive
same,Potency,[34],inactive
same,Potency,[35],inactive
COC(=O)c1ccc(C(=O)OC)c(C(=O)OC)c1,Potency,[1],inactive
same,Potency,[2],inactive
same,Potency,[3],inactive
